# Bioassay records (PubChem)
# IL1B secr inh = blocks inflammasome-driven IL-1 beta release; THP-1 LPS/ATP IL-1B secretion, AlphaLISA, 16 h; active compounds read low; activity change, % at 57.5 µM; 4.7% of 360,000 active; AID 743279; in the data active = activity change below about -50%; inconclusive = mostly about -30% to -49%
#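 THP-1 cells pretreated 1 hr with compounds (up to 57.5 uM final), then stimulated with LPS (250 ng/mL final) plus ATP (1.25 mM final); secreted IL-1B measured by AlphaLISA after 16 hr, decreased signal indicating inhibition.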
# uPA surface inh = inhibitors of cell surface uPA generation. cell surface uPA generation assay, qHTS. Potency, µM (doses to about 38.3 µM), for inactives: at the top dose activity change, negative = inhibition, actives largely listed as inhibitors. 0.31% of 330,000 active; active = well fitted inhibition curve with a large enough effect; inconclusive = small, poorly fitted or top-dose-only effect; inactive = no such curve, though single readings can be large or run the other way; tested in mouse RAW 264.7 cells; also: potency is read from the fitted curve at half-maximal effect; nearly all actives have a fitted effect of over 55% in size
# DT40 TDP1 CPT = DT40-hTDP1 cell growth loss with CPT; chicken DT40 Tdp1-/-;hTDP1 cells + 20 nM CPT, ATP luminescence, 48 h; 12% of 420,000 active; Potency, µM (top dose mostly 46.2 µM), inactives show top-dose activity change, negative = growth inhibition, usual class: inhibitors; also: potency is read from the fitted curve at half-maximal effect; nearly all actives have a fitted effect of over 55% in size
#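 Chicken DT40 Tdp1-/- cells stably complemented with human TDP1 were seeded at 400 cells/well in medium containing 20 nM camptothecin, exposed to pin-transferred compounds, and grown at 37 °C for at least 48 hr. Viability was read as ATP luminescence.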
# HT1080-NT tox = kills 2HG-producing HT-1080-NT fibrosarcoma cells; 1.6% of 360,000 active; HT-1080-NT fibrosarcoma viability, CellTiter-Glo ATP luminescence, 48 h; AID 686970; Potency, µM (doses to about 46.1 µM), without a hit: top-dose activity, negative = less viability, most hits filed as cytotoxic;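 also: NT is the 2HG producing partner of a matched IDH1 knockdown line; potency is read from the fitted curve at half-maximal effect; 0% = DMSO-treated cells and -100% = media-only wells without cells; nearly all actives have a fitted effect of over 55% in size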
#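 Read-out is CellTiter-Glo luminescence after 10 minutes at room temperature, following 48 hours' compound treatment of HT-1080-NT cells (750 cells/well, RPMI, 5% FBS, 37 degrees C).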
# DT40 TDP1 no CPT = qHTS for Inhibitors of human tyrosyl-DNA phosphodiesterase 1 (TDP1): qHTS in cells in absence of CPT. DT40 Tdp1-/- hTDP1 cells, no CPT, ATP luminescence, 48 h. 15% of 420,000 active. Potency, µM (titrated, usually from 46.2 µM), inactives show at the top dose activity change, negative = growth inhibition, usual class: inhibitors. AID 686978, 2013; also: potency is read from the fitted curve at half-maximal effect; nearly all actives have a fitted effect of over 55% in size
#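 Growth of hTDP1-complemented DT40 Tdp1-knockout cells is measured by ATP luminescence after at least 48 hr compound exposure at 37 °C, with DMSO substituting for the 20 nM CPT used in the parallel screen.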
# HT1080 IDH1KD tx = HT-1080 IDH1 knockdown cell toxicity (counter line) | HT-1080 IDH1 knockdown viability, ATP luminescence, 48 h | AID 686971 | 2% of 360,000 active | Potency, µM (highest dose often 46.1 µM), for the others: at the highest dose activity, negative = toxicity, hits mostly cytotoxic;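 also: potency is read from the fitted curve at half-maximal effect; 0% = DMSO wells and -100% = cell-free medium wells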
#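 % activity derives from luminescence (CellTiter-Glo), normalised to DMSO and no-cell wells. HT-1080-IDH1KD cells, 750/well, had 48 h compound exposure at 37 °C.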
# Numbers without * were called inactive; ? = inconclusive; nt = not tested or not shown; [ ] = another dose, or the depositor's remark. In the library only some 19% were active in any assay of this set; here they are far more common. Unless noted, calls follow the shape of the dose curve; as a rule, active = well fitted curve in the direction sought with a large enough effect; inconclusive = small, poorly fitted or top-dose-only effect, or another doubt; inactive = no such curve, though single readings can be large; an effect the other way counts as inactive or inconclusive. Unless noted, % is scaled to controls: 0 for no effect and ±100 for the full control effect.
SMILES,IL1B secr inh,uPA surface inh,DT40 TDP1 CPT,HT1080-NT tox,DT40 TDP1 no CPT,HT1080 IDH1KD tx
CC(=O)Nc1cccc(C(=O)OCC(=O)N(c2ccccc2)C2CCS(=O)(=O)C2)c1 (centres undefined),-2,0%,-18%,6%,-4%,9%
CCC(=O)N1N=C(c2ccccc2)CC1c1ccccc1 (centres undefined),-5,2%,-2%,-1%,-17%,3%
Cc1cc(C)c(O)c(-c2cc(C(=O)Nc3ccc(S(=O)(=O)N4CCOCC4)cc3)[nH]n2)c1,-86*,-12%,16µM*,21µM*,16µM*,?
C/C(=C\c1ccccc1)C(=O)c1c(C)cc(C)[nH]c1=O,-16,-15%,-11%,13%,-5%,3%
Cc1nc2ccc(S(=O)(=O)N(CC(=O)Nc3cccc(C)c3C)Cc3ccccc3)cc2s1,nt,nt,-18%,nt,?,nt
COC(=O)c1nccnc1N,9,4%,8%,7%,0%,10%
COc1cccc(S(=O)(=O)N(C)C[C@@H]2OCc3cn(nn3)CCCC(=O)N([C@@H](C)CO)C[C@H]2C)c1,7,nt,-18%,-2%,-26%,2%
CC1CCN(S(=O)(=O)c2ccc3c(c2)CCN3C(=O)C2CCC2)CC1,19,-1%,?,7%,?,12%
COc1cccc(C(=O)COc2ccc3c(C)cc(=O)oc3c2)c1,-14,?,3.3µM*,-20%,2.3µM*,?
O=S(=O)(O)CCCS(=O)(=O)O,nt,nt,3%,nt,-4%,nt
CCOc1ccccc1NC(=O)c1cnn2c(C(F)F)cc(-c3ccccc3)nc12,nt,nt,15µM*,nt,23µM*,nt
CC(C)C[C@@H](CN(C)N=O)N(C[C@H](Cc1ccccc1)N(CCc1ccccc1)N=O)N=O,-10,-1%,?,1%,18µM*,2%
O=C(Nc1ccc(F)cc1F)C1CCN(S(=O)(=O)c2ccc3[nH]c(=O)ccc3c2)CC1,nt,nt,-15%,nt,-19%,nt
CS(=O)(=O)n1nc(OC(=O)c2cccc3ccccc23)cc1N,-57*,-4%,-28%,?,-17%,?
Cc1ccc(NC(=O)c2sc(Cl)nc2C)c(C)c1,-65*,-4%,4%,14%,3%,15%
COc1ccccc1N(CC(=O)Nc1ccc2c(c1)OCO2)S(=O)(=O)c1ccc(C)cc1,nt,nt,23µM*,nt,8.2µM*,nt
COc1cccc(CN2CCC2(C)C(=O)Nc2cccc(Oc3ccccc3)c2)c1F (centres undefined),-21,nt,10µM*,?,7.3µM*,6.5µM*
Nc1nc(Cl)nc2c1ncn2C1CCC(CO)O1 (centres undefined),39,nt,1µM*,5%,1.5µM*,4%
CC1(C(=O)O)CCC2(C)CCC3(C)C(=CC(=O)C4C5(C)CCC(=O)C(C)(C)C5CCC43C)C2C1 (centres undefined),9,nt,-14%,1%,-16%,-5%
CCC(=O)N1Cc2cc(C(=O)Nc3nccs3)nc(-c3cccc(-c4ccccc4OC)c3)c2[C@@H]1CCO,-4,nt,4.6µM*,?,4.6µM*,-11%
CCOC(=O)c1cccc(NS(=O)(=O)c2ccc(-c3cnc(C4CC4)o3)cc2)c1,nt,nt,2.3µM*,nt,2.6µM*,nt
COC(=O)c1cc(-c2c(-c3cc(OC)c(OC)c(OC)c3)noc2C)cc([N+](=O)[O-])c1,15,?,16µM*,-2%,16µM*,-8%
O=C(O/N=C\c1ccc(N2CCCCC2)c([N+](=O)[O-])c1)c1c(F)cccc1F,-13,1%,?,-14%,?,-14%
CN(C)c1ccc(/C=C(\C#N)c2ccccc2)cc1,14,0.89µM*,2.6µM*,12µM*,2.6µM*,10µM*
COc1cc(-c2ccno2)ccc1S(=O)(=O)N1CCN(c2ccc(C(C)=O)cc2)CC1,nt,nt,?,nt,15µM*,nt
SMILES,IL1B secr inh,uPA surface inh,DT40 TDP1 CPT,HT1080-NT tox,DT40 TDP1 no CPT,HT1080 IDH1KD tx
Cc1ccc(-c2c3c(=O)n(C)c(=O)n(C)c3cn2Cc2ccccc2)cc1,-27,-1%,?,-4%,?,2%
O=C(NC1CCCc2c1cnn2-c1ccccc1F)c1ccccn1 (centres undefined),0,?,?,-17%,?,-2%
O=C(N/N=C/c1ccc(Cl)cc1)c1cc2c(s1)-c1ccccc1CC2,15,1%,3.7µM*,?,5.2µM*,?
COc1ccc(CNC(=O)C(=O)NCCC2CCCCN2S(=O)(=O)c2ccc(C)cc2)cc1 (centres undefined),-11,-7%,16µM*,-7%,26µM*,0%
Cc1cc(NC2CCCCC2)nc(-c2ccccc2O)n1,2,-1%,-21%,-25%,?,-28%
COc1ccc(OC)c(-c2ccnc(-n3ncc(C(=O)NC(C)(C)CO)c3C3CC3)n2)c1,nt,nt,-3%[9.04 µM],nt,-14%,nt
CCn1ccc2c(OCC(=O)NCCc3ccc(OC)c(OC)c3)cccc2c1=O,15,3%,8%,2%,?,1%
CC(=O)N1c2ccc(S(=O)(=O)N3CCCC(C(=O)N4CCC(C)CC4)C3)cc2CC1C (centres undefined),10,-3%,21µM*,-2%,16µM*,-8%
N#Cc1cnn(-c2ccccc2)c1NC(=O)CN1CCN(c2ccccc2)CC1,37,-1%,?,22%,23µM*,16%
COc1cc(N)c2ncccc2c1Br,?,-3%,-2%,-2%,-4%,-19%
O=C(OCC(=O)N1CCc2ccccc21)c1c2c(nc3ccccc13)CCCC2,-20,-7%,16µM*,-15%,23µM*,?
Cc1cc(Cn2cnc3c2C[C@@H](C(=O)O)N(C(=O)C(c2ccccc2)c2ccccc2)C3)ccc1N(C)C,nt,nt,-86%,nt,2%,nt
COC(=O)c1ccc2nc(-c3ccc(OC)c(OC)c3)c(Cc3ccsc3)n2c1,-2,nt,16µM*,13%,23µM*,-7%
O=C1C(Cc2ccc(F)cc2)SC(=Nc2ccccc2)N1c1ccccc1 (centres undefined),0,-2%,?,-6%,23µM*,-5%
COc1ccc(CC(=O)NNC(=O)c2cccs2)cc1,-3,3%,15%,-1%,7%,-17%
CC(=O)c1ccc(NC(=O)COC(=O)CCN2C(=O)c3cccc([N+](=O)[O-])c3C2=O)cc1,24,1%,-13%,12%,-36%,21%
CN(CCCNC(=O)Cn1c(=O)c2cccn2c2ccccc21)Cc1ccccc1,?,7%,-11%,12%,5%,-1%
COC(=O)C1(Cc2cc(-c3ccc([N+](=O)[O-])cc3)no2)CCN(C(=O)OC(C)(C)C)CC1,-18,-6%,?,4%,21µM*,4%
CN1CCN(c2ncc3nc(-c4ccccc4)c(=O)n(C4CC4)c3n2)CC1,nt,nt,21µM*,nt,?,nt
COc1ccccc1N1CCN(CCCNC(=O)C2CCCN(c3ncnc4c3nc3n4CCCCC3)C2)CC1 (centres undefined),-28,6%,?,-10%,?,1%
FC(F)(F)c1cc(-c2ccccc2)nc2cc(-c3ccc(Br)cc3)nn12,nt,nt,-12%,nt,-20%,nt
